The list is not random: actives were taken first. Their share in the collection is about 1.5%.
PV pol inh – poliovirus RdRp elongation inhibitors, primary screen, biochemical, fluorescence polarization, total intensity; Genome polyprotein (Poliovirus type 1 (strain Mahoney)), P03300; poliovirus polymerase elongation; hits give low values; % elongation, % (compound at 16.7 µg/mL); 150,000 compounds, 0.66% hits; in the data active = % elongation below about 90%
AID504770 – growth inhibition of E. coli YBA685, primary screen, V. cholerae RctB inhibitors; E. coli YBA685 rctB-dependent plasmid, OD600 growth, 3 h; hits give low values; z-score (no concentration beside the values); 130,000 compounds, 0.27% hits; AID 504770, 2011; in the data active = z-score below about -2, passing the limit was not always enough
Mtb MenB inh – M. tuberculosis MenB inhibitors, primary screen, biochemical, absorbance. 1,4-dihydroxy-2-naphthoyl-CoA synthase (Mycobacterium tuberculosis (strain ATCC 25618 / …. MenB enzyme assay, absorbance read-out. inhibition, % (test concentration not listed). 100,000 compounds, 0.43% hits. AID 540299, 2011; in the data active = inhibition above about 21%, passing the limit was not always enough
Target sequence (P9WNP5 whole entry, looked up): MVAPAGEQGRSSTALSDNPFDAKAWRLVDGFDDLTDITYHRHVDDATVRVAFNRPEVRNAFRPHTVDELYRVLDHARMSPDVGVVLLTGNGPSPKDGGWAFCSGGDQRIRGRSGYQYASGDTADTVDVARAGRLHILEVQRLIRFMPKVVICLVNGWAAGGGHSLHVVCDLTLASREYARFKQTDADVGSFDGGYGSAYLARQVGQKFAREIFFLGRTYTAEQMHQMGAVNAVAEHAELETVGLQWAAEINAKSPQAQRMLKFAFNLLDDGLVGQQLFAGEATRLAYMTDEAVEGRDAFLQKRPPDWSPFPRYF
MbtI inh – MbtI salicylate synthase inhibitors, primary screen, biochemical, fluorescence intensity. P9WFX0. purified MbtI enzyme, fluorescence intensity read-out. inhibition, % (no concentration beside the values). 100,000 compounds, 0.89% hits. AID 493033, 2011; in the data active = inhibition mostly above about 56%, no sharp cut-off; inactive = mostly below about 77%
Of the large screens only hits and unclear results are named; the others gave an inactive call.

CN1C(=O)/C(=C/c2cn(CC(=O)N3CCCC3)c3ccccc23)C(=O)NC1=S	none
S=C(Nc1ccc2c(c1)OCO2)Nc1cnccn1	none
COc1cccc(NC(=O)C2CC(=O)n3cnnc3S2)c1 (centres undefined)	MbtI inh 96 (no result: PV pol inh, Mtb MenB inh)
N#Cc1c(Cl)nc(Cl)c(Cl)c1Cl	PV pol inh 76, AID504770 -3.5
OCC(O)C(O)C(O)C(O)c1nc2ccccc2[nH]1 (centres undefined)	PV pol inh 62.0
O=C(NCCO)c1nnc(-c2ccc3c(c2)OCO3)o1	none
O=C(/C=C(\O)c1ccc(Cl)cc1)C(F)(F)F	AID504770 -4.3
CCN1C(=O)C2CC(C)=C(C)CC2C1=O (centres undefined)	none
O=C(CCCn1sc2ccccc2c1=O)NCCC1=CCCCC1	MbtI inh 94.0
COc1ccc(NC(=O)c2cc3ccc(O)cc3oc2=Nc2ccc(C(=O)O)cc2)cc1	none
O=C(CSc1nnc(-c2ccoc2)c(-c2ccoc2)n1)c1ccc(N2CCCC2=O)cc1	none
CCC(c1n[nH]c(=S)o1)N(C)C (centres undefined)	PV pol inh 89, MbtI inh 84
O=S(=O)(CS(=O)(=O)Sc1ccc(Cl)cc1)Sc1ccc(Cl)cc1	AID504770 -3.5
Cc1nc2c3ccccc3nc(NNC(=O)CCC(=O)N3CCN(c4ccccc4F)CC3)n2n1	none (no result: AID504770, Mtb MenB inh, MbtI inh)
CC1c2cccc(O)c2CC2=C(O)C3(O)C(O)=C(C(N)=O)C(=O)C(N(C)C)C3C(O)C21 (centres undefined)	AID504770 -4.1 (no result: MbtI inh)
C=CCSc1ncc2c(=S)[nH]c(=S)[nH]c2n1	MbtI inh 56.1
O=C(Oc1ccc(F)cc1)c1nsc(Cl)c1Cl	PV pol inh 88 (no result: MbtI inh)
Cc1ccc(S(=O)(=O)c2ccccc2)cc1S	PV pol inh 62 (no result: MbtI inh)
O=C1C=C/C(=N/N(Cc2ccccc2)c2ccccc2)O1	MbtI inh 90
O=C(Oc1nsnc1N1CCOCC1)N1CCCCC1	none
O=C(CCCn1sc2ccccc2c1=O)Nc1ccccc1F	none
O=c1[nH]c2ccccc2[nH]1	none
C[CH2][Hg][S]c1ccccc1C(=O)O	AID504770 -5.4
Cc1ccc(-c2nc(C(=O)N3CCN(Cc4ccccc4)CC3)c3n2CCCCC3)cc1	none
O=C(Nc1ccc(Cl)cc1Cl)ONC1=NCCCCC1	none
Cc1ccc2nc(SCC(N)=O)oc2c1	Mtb MenB inh 33
N#CCSc1nc2ccc(Cl)cc2[nH]1	MbtI inh 53
CCN(CC)C(=O)Oc1cc(COC)nc(-c2ccccc2)n1	AID504770 -3 (no result: PV pol inh, Mtb MenB inh, MbtI inh)
O=C(Cn1cnc2c(oc3ccccc32)c1=O)N1CCCC1c1ccc2c(c1)OCCCO2 (centres undefined)	none
N#Cc1c(NCSCc2ccccc2)sc2c1CCCCC2	PV pol inh 69.0 (no result: MbtI inh)
O=C(NC1CCN(Cc2ccccc2)CC1)c1ccc(Cn2c(=O)c3ccccc3n(Cc3ccc(F)cc3)c2=O)cc1	none (no result: AID504770, Mtb MenB inh, MbtI inh)
N#CC(C#N)=NNc1ccccc1C(N)=O	AID504770 -3.6
Cc1nn(Cc2ccc(C(=O)Sc3ccc(C(F)(F)F)cn3)o2)c(C)c1Br	MbtI inh 86
Cc1ccc(C)n1-c1cc(Cl)ccc1C(=O)O	PV pol inh 84
CCc1cccc(NC(=O)C2CCN(c3nnc(-n4cccc4)s3)CC2)c1	none
CC(NC(=O)c1ccc(-c2ccccc2)cc1)C(=O)O (centres undefined)	Mtb MenB inh 28.9
c1ccc(-c2noc(-c3ccccc3)n2)cc1	none (no result: PV pol inh, Mtb MenB inh)
CC(C)Cc1ccc([C@H](C)C(=O)O)cc1	none (no result: AID504770, MbtI inh)
N=C1SCC(=O)N1c1nccs1	AID504770 -4.6 (no result: MbtI inh)
COc1ccc(C(=O)CSc2nnc(-c3ccco3)c(-c3ccco3)n2)cc1	Mtb MenB inh 30
CC(=Nc1ccccc1)C1=C(O)CCCC1=O	none
COc1ccc(C(C(=O)NC2CCCCC2)N(Cc2ccc3c(c2)OCO3)C(=O)c2cnccn2)cc1OC (centres undefined)	none
O=C(O)CN1C(=O)Cc2ccccc2C1=O	PV pol inh 24.0
O=C(CSc1nnc(-c2ccco2)c(-c2ccco2)n1)Nc1ccc(C(=O)O)cc1	none (no result: PV pol inh, Mtb MenB inh, MbtI inh)
FC(F)(F)c1cccc(CN2CCSCC2)c1	none
COc1cc(/C=C2\SC(=O)NC2=S)ccc1O	MbtI inh 79
CC(C)=NNc1nc(Cl)c(C#N)c(Cl)c1Cl	MbtI inh 61
Cc1sc(-n2c(C)cc(/C=C(\C#N)C(=O)NCc3ccco3)c2C)c(C#N)c1C	none
COc1ccc(NC(=O)CN(C)CC(=O)Nc2ccc(N3CCOCC3)cc2)cc1	none
O=C1C=CC(=O)N1c1ccccc1OC(F)(F)F	none (no result: PV pol inh, Mtb MenB inh, MbtI inh)
CN(c1ccc(O)cc1)c1nc(O)c(C2=c3ccccc3=NC2=O)s1	none
COc1ccc(C(=O)Nc2ccccc2C(=O)NC(C(=O)NCc2ccco2)C(C)C)cc1 (centres undefined)	Mtb MenB inh 30
CC(C)(C)c1cc(SCCC#N)cc(C(C)(C)C)c1O	AID504770 -2.2
CCc1c(C)sc(NC(=O)C2CC3CCC2C3)c1C(=O)OC (centres undefined)	PV pol inh 88 (no result: MbtI inh)
CN1C(=O)C(=Cc2cn(CC(=O)O)c3ccccc23)C(=O)N(C)C1=S	MbtI inh 75
O=C(OCc1cc(=O)oc2cc(O)ccc12)c1cc(Br)ccc1O	none
COC(=O)CC1SC(=O)NC1=S (centres undefined)	MbtI inh 84
O=c1oc2cc(Cl)c(O)c(Cl)c2s1	MbtI inh 99
COc1ccccc1-n1cc(C(=O)c2ccccc2O)cc(C#N)c1=O	MbtI inh 96
Cc1ccc(-c2csc(=Nc3c(C)n(C)n(-c4ccccc4)c3=O)n2CCO)cc1	none
C/C(=N\NC(=O)c1nc(Cl)c(Cl)c(N)c1Cl)c1cc(O)ccc1O	MbtI inh 56
NC(=S)c1ccccc1N	PV pol inh 55
NC(=O)c1sccc1NC(=O)CSCc1ccc(Cl)cc1	none (no result: PV pol inh, Mtb MenB inh, MbtI inh)
COC(=O)c1sc(=S)n(-c2cccc(Cl)c2)c1N	MbtI inh 94
CCNc1nc(NCC)nc(N(C)N)n1	Mtb MenB inh 32
O=C(Nc1ccc2c(c1)OCCO2)C1CCN(c2ccc(-c3cccs3)nn2)CC1	none
N#Cc1c(Cl)nc(N2CCOCC2)c(Cl)c1Cl	none
O=C1c2ccccc2C(=O)c2c1oc1c3c(ccc21)OCN(CC1CCCO1)C3 (centres undefined)	PV pol inh 88
O=C(Oc1nsnc1N1CCOCC1)c1ccccc1	PV pol inh 47 (no result: MbtI inh)
CN(C)C(=S)Nc1nc2ccccc2s1	MbtI inh 71.3
COc1ccc(C(=O)c2nc3ccccc3n2C(C)C)cc1OC	AID504770 -4.6
Nc1nc(-c2cccs2)c(C(=O)C(F)(F)F)s1	MbtI inh 63.0
COc1cc(-c2ccc(/C=C3\SC(=N)N(c4nccs4)C3=O)o2)c(OC)cc1Cl	MbtI inh 56
COc1cccc2c(CCN)c[nH]c12	PV pol inh 89 (no result: MbtI inh)
O=C(O)c1ccc2[nH]c3c(c2c1)CSCC3	PV pol inh 84 (no result: MbtI inh)
O=S1OCC(COc2cccc3ccccc23)O1 (centres undefined)	PV pol inh 76 (no result: MbtI inh)
